The text below walks through data of PubChem BioAssay (EPA / NIEHS).

Active and inactive are the calls of the source. The calls were made as follows: active = hit-call score of the fitted dose curve at least 0.9, where 1 is the maximum; inactive = score below 0.9.

Read-out in this assay: KRT18 (gene 3875)
Put plainly: BSK_BF4T_Keratin818: BioMAP Diversity Plus: BF4T Assay for Keratin 818 Biomarker Activity (AID 2284266). To be noted: primary human bronchial epithelial cells with fibroblasts. On the procedure: BSK_BF4T is a cell-based, multiplexed-readout assay that uses bronchial epithelial cells and dermal fibroblasts, a human vascular primary cell, with measurements taken at 24 hours after chemical dosing in a microplate: 96-well plate.BSK_BF4T_Keratin818 is an assay component measured in the BSK_BF4T assay. It measures Keratin 8/18 antibody related to regulation of gene expression using ELISA technology.Data from the assay component BSK_BF4T_Keratin818 was analyzed at the endpoint, BSK_BF4T_Keratin818, in the positive analysis fitting direction relative to DMSO as the negative control and baseline of activity. Using a type of binding reporter, gain or loss-of-signal activity can be used to understand protein changes. To generalize the intended target to other relatable targets, this assay endpoint is annotated to the 'cell adhesion molecules' intended target family, where the subfamily is 'keratin'.
The levels of cell surface (or secreted, indicated by the prefix "s") biomarker endpoints were measured by ELISA. Overt cytotoxicity to cells in confluent adherent cultures (all systems other than the BT system) was assessed by measuring total protein levels using sulforhodamine B (SRB) staining in parallel cultures at the time of biomarker measurements, indicated as SRB endpoints. For proliferation assays for adherent cell types, individual cell types are cultured at sub-confluence and relative cell numbers quantified by SRB staining at time points optimized for each system (48 h: 3C and CASM3C systems; 72 h: BT and HDF3CGF systems; 96 h: SAg system). SRB was performed by staining cells with 0.1% SRB after fixation with 10% TCA and reading wells at 560 nm.Viability and proliferation of PBMC (T cells) was quantified by Alamar Blue reduction for the SAg and BT systems. For PBMC viability (referred to as PBMC Cytotoxicity within the assay endpoint names), cells were plated (75,000/well in a 96-well plate) and then chemical samples added for 1 h before addition of activators, SEB and TSST-1 (20 ng/mL final concentration each). Cells were incubated for 90 h. Then, Alamar Blue (20 uL/well) (Invitrogen, Cat DAL1100) was added for 6 h, and the plates were read with a fluorescence microplate reader at 546/580 nm (excitation/emission). For PBMC proliferation, cells were plated and activated as above but incubated for only 16 h prior to addition of Alamar Blue. Plates were read after 6 h.
Consider `CC(O)C(F)(F)C(F)(F)F` (centres undefined), for which the result was inactive.

On to `NC(=O)C(F)(F)C(F)(F)F`, for which the outcome was inactive.

`O=C(O)C(F)(OC(F)(F)C(F)(F)C(F)(F)F)C(F)(F)F` (centres undefined): the result was inactive.

As for `FC(F)(F)C(F)(C(F)(F)F)C(F)(F)C(F)(F)CC1CO1` (centres undefined), the outcome was inactive.

With `O=C(O)C=CC(F)(C(F)(F)F)C(F)(F)F`, the outcome was inactive.

For `OCC(F)(F)OC(F)(F)C(F)(F)OC(F)(F)C(F)(F)OC(F)(F)F`, the result was inactive.

As for `C=CC(=O)OCC(F)(F)C(F)F`, the outcome was inactive.

As for `O=C(O)C(F)(F)C(F)(F)C(=O)O`, the result was inactive.

As to `O=S(=O)(F)C(F)(F)C(F)(F)C(F)(F)C(F)(F)C(F)(F)C(F)(F)C(F)(F)C(F)(F)F`, the outcome was inactive.

For `OCC(F)(F)OC(F)(F)C(F)(F)OC(F)(F)C(F)(F)OC(F)(F)CO`, the result was inactive.

Regarding `OCC(F)(F)OC(F)(F)C(F)(F)OC(F)(F)CO`, the result was inactive.

For `O=C(O)C(F)(F)OC(F)(F)C(F)(F)OC(F)(F)C(=O)O`, the outcome was inactive.

Take `O=C(O)C(F)(F)OC(F)(F)C(F)(F)OC(F)(F)F`: the outcome was inactive.

As to `COC(=O)C(F)(F)C(F)(F)OC(F)(C(F)(F)F)C(F)(F)OC(F)=C(F)F` (centres undefined), the result was inactive.
